The list is not random: actives were taken first. Their share in the collection is about 3.1%.
miR122 inh: miR-122 Renilla sensor signal increase in Huh7, primary screen, miR-122 inhibitor project, cell-based, single point, plate reader | Huh7 miR-122 Renilla luciferase sensor, 48 h; neutral wells = 0, positive control = 100 | activation (reporter increase), % at 12.5 µM | actives 0.3% (n = 340,000) | AID 602342, 2012;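 active means mean replicate activation score at least 90 and every replicate individually at or above 90; inconclusive means only one of the two criteria met; inactive means neither criterion met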;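 further: higher luciferase means less miR-122 activity so hits act as miR-122 inhibitors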
PAX8 reporter: inhibitors of PAX8-driven TPO luciferase reporter, primary screen, RMG-I cells, single concentration | AID 652154, 2013 | SteadyGlo, 24 h | inhibition, % at 12.6 µM | actives 1.2% (n = 360,000);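 active means mean replicate inhibition at least 60% with every replicate also reaching 60%; inconclusive means only one of the two criteria is met; inactive means mean below 60% and not all replicates reaching 60%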;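 further: luciferase light reporting Pax8 driven TPO promoter activity; plate controls were median of neutral control wells for no effect and mitoxantrone controls for full effect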
EWS-Fli inh: EWS/Fli-driven NR0B1 reporter inhibitors, primary screen, A673 cells, NR0B1 luciferase, luminescence, MLPCN library; inhibition, % at 12.6 µM; AID 651661, 2012; viability-normalised; actives 0.67% (n = 350,000);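 active means mean inhibition of at least 50% after viability correction, with every replicate also passing that limit; inconclusive means mean reaches 50% but only one of two replicates passes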;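 further: firefly luciferase signal divided by Alamar Blue viability fluorescence both relative to DMSO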
Statin myotox sup: suppressors of statin myotoxicity in C2C12 myotubes, primary screen, cell-based, single point, plate reader | C2C12 myotubes + simvastatin, ATP luminescence, 48 h; scaled: DMSO 0, geranylgeraniol control 100 | rescue of ATP level, % at 7.49 µM | actives 0.78% (n = 330,000) | AID 602340, 2012;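 active means mean ATP rescue above about 67%, or every replicate alone reaching that limit, limit read from the data, passing the limit was not always enough; inconclusive means no clear call, values can overlap the other calls; inactive means mean under the limit and some replicate under it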;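 further: myotubes were challenged with 10 µM simvastatin during compound exposure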
INS-1E GSIS act: GLuc luminescence reporter in INS-1E cells, primary screen for activators of glucose-dependent secretion of insulin; INS-1E GLuc reporter insulin secretion, 2-3 h; activation, % at 16.6 µM; actives 0.61% (n = 370,000); AID 743287, 2014;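 active means lowest replicate activation of at least 40%, so every replicate reaches that level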;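 further: 0% = median of neutral control wells and 100% = median of IBMX positive control wells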
HIV Env fusion: inhibitors of HIV-1 Env-driven cell-cell fusion, primary screen, HeLa-JRFL effector, CEM21 target cells, luciferase; inhibition, % at 12.3 µM; actives 1.1% (n = 360,000); AID 651610, 2012;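 active means mean replicate inhibition score of at least 50 and every replicate individually at or above 50; inconclusive means only one of the two criteria met; inactive means mean below 50 and not all replicates reaching 50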;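 further: 0% = plate neutral controls and 100% = maraviroc near 300 nM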
Active calls of the source: *; ? = inconclusive; / = no result shown; [ ] = remark or other dose.

SMILES | miR122 inh | PAX8 reporter | EWS-Fli inh | Statin myotox sup | INS-1E GSIS act | HIV Env fusion
C[C@@H]1CN([C@@H](C)CO)C(=O)c2cccc(NS(=O)(=O)c3ccc(F)cc3)c2O[C@H]1CN(C)C(=O)Nc1cccc2ccccc12 | / | / | -5.7 | / | -1.9 | /
Cc1ccc(-c2ccc3c(c2)O[C@@H](CN(C)Cc2ccncc2)[C@@H](C)CN([C@@H](C)CO)S3(=O)=O)cc1 | -0.1[16.7 µM] | / | 9.6 | -8.1 | 26.8 | 20.5[16.7 µM]
Oc1c(CN2CCOCC2)cc(COCc2ccccc2)c2cccnc12 | 4.2 | 65.9* | / | / | -10.6 | 21.7
C/C(=N\NC(=O)c1ccccc1-n1cccc1)c1ccccn1 | -11.9 | 70.5* | 12.5 | -11.4 | 3.6 | 4.1
CO[C@H]1CN(C)C(=O)c2cc(NC(=O)C3CC3)ccc2OC[C@H](C)N(CC2CC2)C[C@@H]1C | / | -5.0 | 1.1 | -5.0 | 1.0 | /
O=C(COC(=O)c1ccco1)Nc1cccc(S(=O)(=O)N2CCOCC2)c1 | -5.4 | 91.7* | 3.3 | -7.5 | -8.0 | 19.9
CCC/C=C/c1ccc(CN2C(C)C(=O)N(Cc3cn(CC4CCCCC4)nn3)CCS2(=O)=O)cc1 (stereo not drawn) | -0.8 | 10.5 | 16.0 | 5.6 | -17.2 | 2.1
CO[C@H]1CN(C)C(=O)c2cc(NC(=O)C3CCOCC3)ccc2OC[C@@H](C)N(Cc2nccs2)C[C@@H]1C | / | -15.4 | -1.8 | -1.1 | 6.9 | /
Cn1nccc1C(=O)Nn1cnnc1 | -10.9 | / | / | 117.9* | / | /
CC[C@]1(C(=O)OC)[C@H]2C(=O)N(Cc3ccccc3)C(=O)[C@H]2[C@H]2CN=C(SCC3CC3)N21 | 3.1 | -4.8 | -5.6 | -3.5 | -16.8 | 80.9*
Cn1c(=O)oc2cc(S(=O)(=O)NCc3ccncc3)ccc21 | 21.6 | / | / | -12.8 | / | 100.1*
Cc1nc(NC(=S)NC(=O)c2cncc(Br)c2)ccc1Br | -2.4 | -2.5 | 3.9 | 102.0* | 0.0 | -36.1
C[C@@]12CC(=O)NC1N(C(=O)c1cccc(C(F)(F)F)c1)C(c1ccccc1O)C2 (stereo partly drawn) | -6.6 | -8.3 | / | -12.0 | / | 105.0*
COc1ccc2[nH]c3c(N4CCN(Cc5ccc6c(c5)OCO6)CC4)ncnc3c2c1 | -3.8 | / | / | -48.8 | / | /
CC(=O)N(/N=C/c1cccc(C)c1)c1nc(-c2ccc(Br)cc2)cs1 | 4.3 | / | / | 0.3 | 110.2* | -136.2
Cc1noc(C)c1S(=O)(=O)N(C)C[C@H]1OCCCC[C@H](C)Oc2ccc(NC(=O)Nc3ccc(C(F)(F)F)cc3)cc2C(=O)N([C@@H](C)CO)C[C@@H]1C | 2.2[16.7 µM] | / | 3.5 | / | 6.9 | 66.4*[16.7 µM]
CO[C@H]1CN(C)C(=O)c2cc(NS(C)(=O)=O)ccc2OC[C@H](C)N(Cc2ccccc2)C[C@H]1C | -11.5[16.7 µM] | 9.6 | -0.1 | -3.7 | -2.4 | 11.4[16.7 µM]
CCOC(=O)c1sc(NCC2CCCO2)nc1C (stereo not drawn) | -3.2 | / | / | 113.2* | / | /
COCC(=O)Nc1ccc2c(c1)C(=O)N(C)C[C@H](OC)[C@H](C)CN(C(=O)c1ccccc1)[C@@H](C)CO2 | / | -2.1 | 2.9 | -11.2 | 4.3 | -21.5[16.7 µM]
COc1cc2c(cc1OC)CN(c1ncccc1[N+](=O)[O-])CC2 | / | -73.2 | -99.1 | 2.7 | 49.5* | -51.6
COC(=O)c1ccc(NC(=O)c2cccc(N3C(=O)C4C5C=CC(C6CC56)C4C3=O)c2)cc1 (stereo not drawn) | / | 0.6 | / | -12.8 | -5.1 | 63.8*
Cc1nc2ccccc2n1/N=C/c1ccc([N+](=O)[O-])s1 | / | 62.2* | 14.4 | / | -9.1 | 14.0
CO[C@H]1CN(C)C(=O)c2cc(NC(=O)C3CCOCC3)ccc2OC[C@H](C)N(Cc2nccs2)C[C@H]1C | / | 11.9 | 1.0 | 18.3 | -0.9 | 74.3*
COc1ccc(C(=O)N(Cc2ccccc2)Cc2cc3cc4c(cc3[nH]c2=O)OCCO4)cc1 | 11.3 | / | / | -70.0 | / | 59.1*
O=C(Nc1nc2ccc(F)cc2s1)C1=COCCO1 | 0.8 | 12.8 | 68.7* | -49.0 | 5.3 | -23.2
COc1ccc2c3c(n(C)c2c1)[C@H](CO)N(Cc1ccccc1OC)CC31CCN(C(=O)C2CC2)CC1 | / | 8.8 | 3.1 | / | -10.2 | /
Cc1cc(C(=O)OCC(=O)N2CC(=O)Nc3ccccc32)no1 | -0.8 | / | / | / | / | -85.3
COc1cccc(C2C(C#N)=C(N)Oc3cc(N)ccc32)c1OC (stereo not drawn) | -0.6 | -0.6 | / | 22.5 | -1.1 | -22.7

Screening results (PubChem)
